Test results taken from PubChem BioAssay (Tox21).
Records with an inconclusive call do not appear. Where a call stands in place of a potency, no number is given. Calls of active or inactive are those of the source. Calls follow the shape of the dose curve; as a rule, active = well fitted inhibition curve with a large enough effect in the repeat runs; inconclusive = weak or mixed curves; inactive = no such curve, though single readings can be large or run the other way.

Target: Cytochrome P450 3A4 (Homo sapiens) (UniProt P08684)
Sequence (P08684 whole entry, looked up): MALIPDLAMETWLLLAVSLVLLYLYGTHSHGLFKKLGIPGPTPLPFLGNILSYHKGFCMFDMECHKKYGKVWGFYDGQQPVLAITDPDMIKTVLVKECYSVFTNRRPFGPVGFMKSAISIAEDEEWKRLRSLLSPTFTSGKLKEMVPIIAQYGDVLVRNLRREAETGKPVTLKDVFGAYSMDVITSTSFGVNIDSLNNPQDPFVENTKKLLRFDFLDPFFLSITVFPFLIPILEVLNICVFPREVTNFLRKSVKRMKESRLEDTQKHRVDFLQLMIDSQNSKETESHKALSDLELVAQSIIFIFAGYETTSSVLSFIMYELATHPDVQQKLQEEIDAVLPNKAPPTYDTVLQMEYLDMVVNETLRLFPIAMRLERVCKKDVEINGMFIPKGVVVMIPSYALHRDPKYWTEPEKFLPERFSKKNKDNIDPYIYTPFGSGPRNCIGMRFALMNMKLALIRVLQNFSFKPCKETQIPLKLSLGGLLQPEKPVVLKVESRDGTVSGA
Experiment: Cytochrome P450 Family 3 Subfamily A Member 4 (CYP3A4) small molecule antagonists: luciferase reporter qHTS assay (AID 1671201); also: nearly all actives have a fitted effect of over 50% in size
Settings: P450-Glo CYP3A4 enzyme, luciferin luminescence, 1 h; series mostly up to 115 µM
In short: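 Recombinant human CYP3A4 converts a proluciferin substrate to luciferin over 1 h at room temperature after NADPH regeneration solution is added (compound preincubated 10 min); detection reagent stops reaction, luminescence read 20 min later as relative units.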
Potency is read from the fitted curve at half-maximal effect.

Row | Structure (SMILES) | Potency
1 | O=C1Cc2cc(Cl)ccc2N1 | inactive
2 | NCCNCCO | inactive
3 | N#CCCN(CCO)CCO | inactive
4 | CCCCCCCC/C=C\CCCCCCCCCCCC(=O)O | inactive
5 | CCn1cc(C(=O)O)c(=O)c2cc(F)c(N3CCNCC3)cc21 | inactive
6 | CC[C@]1(O)C[C@H]2CN(CCc3c([nH]c4ccccc34)[C@@](C(=O)OC)(c3cc4c(cc3OC)N(C=O)[C@H]3[C@@](O)(C(=O)OC)[C@H](OC(C)=O)[C@]5(CC)C=CCN6CC[C@]43[C@@H]65)C2)C1 | 12.3 µM (active)
7 | CC(=O)OCC[N+](C)(C)C | inactive
8 | Cc1ccccc1S | inactive
9 | CCC(C)COC(C)=O (configuration not stated) | inactive
10 | O=C(O)C[C@H](NC(=O)OCc1ccccc1)C(=O)O | inactive
11 | O=C(O)CCC(=O)C(=O)O | inactive
12 | CN1C(C(=O)Nc2ccccn2)=C(O)c2sccc2S1(=O)=O | inactive
13 | CCN(CC)CCNC(=O)COc1ccc(OC)cc1 | inactive
14 | C[C@@H]1CC(=O)NN=C1c1ccc(NN=C(C#N)C#N)cc1 | inactive
15 | Cc1ccc(CO)cc1 | inactive
16 | CCOC(C)=O | inactive

Row | Structure (SMILES) | Potency
17 | C[C@@H](O)[C@H]1C(=O)N2C(C(=O)O)=C([C@H]3CCCO3)S[C@H]12 | inactive
18 | O=c1[nH]ncc2ccccc12 | inactive
19 | C=C(C)C(=O)OCCCCCCCCCCCCC | 55.7 µM (active)
20 | FC(F)(F)c1ccccc1Cl | inactive
21 | CC1=C(Br)C(=O)C(Br)=C/C1=C(/c1ccccc1S(=O)(=O)O)c1cc(Br)c(O)c(Br)c1C | 24.2 µM (active)
22 | CC=C(Cl)Cl | inactive
23 | CC(=O)Nc1ccc(C)cc1C | inactive
24 | CC(CCC(=O)O)C(=O)O (configuration not stated) | inactive
25 | O=C=Nc1cccc(C(F)(F)F)c1 | inactive
26 | CN1C(=O)OC(C)(C)C1=O | inactive
27 | CC(=O)OCC(=O)NCCCOc1cccc(CN2CCCCC2)c1 | inactive
28 | c1cc(N(CC2CO2)CC2CO2)ccc1Cc1ccc(N(CC2CO2)CC2CO2)cc1 (configuration not stated) | 12.6 µM (active)
29 | O=C1c2ccccc2C(=O)C1(O)O | inactive
30 | O=C1NCCN1CCO | inactive
31 | CCCCCCCCC(CCCCCC)C(=O)O (configuration not stated) | inactive
32 | Cc1ccc(Cl)c(Nc2ccccc2C(=O)O)c1Cl | inactive
